High-throughput results from PubChem.
Only some compounds are listed: those with a hit (about 2.9% of all), similar ones and a draw of the others.
Integrin act MD – activates integrin-mediated alleviation for muscular dystrophy. AID 624291. alpha7betagal myoblasts, beta-gal FDG fluorescence, 48 h. Potency, µM (series often up to 38.3 µM), without a hit: top-dose activation, actives largely listed as activators. 350,000 tested, 0.064% active;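 note: potency is the fitted concentration of half-maximal effect; 100% = response of the positive control SU9516; nearly all actives have a fitted effect of over 60% in size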
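Alpha7betagal+/- myoblasts (passage 13) were plated 16-24 hr, then exposed to compounds (1:260 dilution of DMSO stock) for 48 hours at 37C. After MPER lysis, β-galactosidase reporter activity was read as FDG fluorescence (ex 480/em 540) after 30 minutes.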
mIDH1 inhibitor – inhibitors of human mutant IDH1 R132H. Potency, µM (top dose mostly 76.6 µM), for inactives: at the top dose activity change, negative = inhibition, usual class: inhibitors. O75874. 390,000 tested, 0.093% active. IDH1-R132H enzyme, NADPH consumption, diaphorase/resazurin fluorescence; note: potency is the fitted concentration of half-maximal effect; % is set by controls: 0 for no effect and ±100 for the full control effect; nearly all actives have a fitted effect of over 65% in size
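IDH1-R132H (0.5 ug/mL dispensed) in pH 7.5 Tris buffer was preincubated 30 min with compound, then given a substrate mix of 0.016 mM NADPH and 2 mM alpha-KG for 80 min at room temperature; remaining NADPH was read by diaphorase/resazurin fluorescence.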
B2AR arrestin – recruits beta-arrestin to the human beta2-adrenergic receptor. 330,000 tested, 0.02% active. beta-arrestin recruitment to beta2AR, cell-based reporter. Potency, µM (doses to about 46.1 µM), without a hit: at the top dose activation, usual class: activators. P07550. AID 492947;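 note: potency is the fitted concentration of half-maximal effect; 0% = DMSO controls and full agonism = EC100 isoproterenol or metaproterenol; nearly all actives have a fitted effect of over 65% in size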
D3 antag – D3 dopamine receptor (human) antagonism; 360,000 tested, 2.5% active; max response, negative = inhibition, %; D3R cells, DiscoveRx beta-arrestin luminescence, antagonist mode; stronger effect = lower value; AID 652054; P35462; in the data active = max response below about -50%; inconclusive = no clear call, values can overlap the other calls; note: % is set by controls: 0 for no effect and ±100 for the full control effect
Target sequence (P35462 whole entry, looked up): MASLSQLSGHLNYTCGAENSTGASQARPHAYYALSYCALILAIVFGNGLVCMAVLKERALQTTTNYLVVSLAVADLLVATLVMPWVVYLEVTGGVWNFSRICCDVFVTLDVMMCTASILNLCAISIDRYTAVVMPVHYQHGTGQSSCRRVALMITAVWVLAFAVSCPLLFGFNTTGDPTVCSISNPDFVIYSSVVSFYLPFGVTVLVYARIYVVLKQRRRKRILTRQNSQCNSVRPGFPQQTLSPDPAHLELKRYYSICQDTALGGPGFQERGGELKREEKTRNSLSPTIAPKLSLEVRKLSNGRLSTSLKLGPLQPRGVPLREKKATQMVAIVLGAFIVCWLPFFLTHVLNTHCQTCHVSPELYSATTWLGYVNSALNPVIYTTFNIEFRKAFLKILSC
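Cells plated overnight at 1500 cells/well, then exposed to library compounds with dopamine controls for 90 minutes at 37 degrees C. DiscoveRx reagent added for 30–60 minutes at room temperature; luminescence read, quantitative HTS format.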
DRD3 agonist – D3 dopamine receptor (human) agonism | D3R DiscoveRx beta-arrestin cells, luminescence, 90 min | max activation, % | 410,000 tested, 0.58% active; in the data active = max activation above about 30%; note: 0% is about no effect
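Cells at 1500/well, incubated overnight, then treated with pinned compounds (dopamine as control) for 90 min at 37 degrees C. DiscoveRx reagent added for 30 - 60 minutes at room temperature; luminescence read.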
The depositor's hits bear a star; ? = inconclusive; . = no result shown; ! = not confirmed by another sample. Unless noted, calls come from the whole dose curve; as a rule, active = well fitted curve in the direction sought with a large enough effect; inconclusive = small, poorly fitted or top-dose-only effect, or another doubt; inactive = no such curve, though single readings can be large; an effect the other way counts as inactive or inconclusive.

SMILES	Integrin act MD	mIDH1 inhibitor	B2AR arrestin	D3 antag	DRD3 agonist
COc1cc(C(=O)NC(=S)NNC(=O)c2ccc3c(c2)OCO3)cc(OC)c1OC	-34%	3%	-1%	11	30*
COc1cc(C2CC(=O)c3cnc(NC(=O)COc4ccccc4)nc3C2)cc(OC)c1OC (configuration not stated)	-24%	5%	-1%	6	36*
Cc1ccccc1NC(=O)/C(=C\c1cccs1)NC(=O)c1ccccc1	?	6%	-1%	-54*	-8
CC(=O)Nc1ccc(S(=O)(=O)NN=Cc2ccc(Cl)c(Cl)c2)cc1	-1%	-7%	.	-71*	11
O=C(Nc1ccc([N+](=O)[O-])cc1)c1ccccc1	22%	6%	0%	7	-14
Nc1ccc(C#Cc2ccc3sc4ccccc4c(=O)c3c2)cc1	-6%	6%	.	51	44*
OCCCNc1ncnc2sc3c(c12)CCN(Cc1ccccc1)C3	10%	-4%	0%	-8	-3
CCS(=O)(=O)N1CCN(CC2CC3C=CC2C3)CC1 (configuration not stated)	7%	5%	0%	-72*	-7
Cc1onc(-c2c(F)cccc2Cl)c1C(=O)NCc1ccccn1	-2%	-3%	0%	15	-4
CC1CCCCN1C(=O)CSc1c2c(nc3cc(Cl)ccc13)CCCC2 (configuration not stated)	.	29%	.	.	4
COc1ccc(-c2nc(-c3ccc(O)cc3O)cs2)cc1OC	-4%	?	0%	47	39*
Cn1c(=O)c2cc(NC(=O)CCc3cccnc3)ccc2n1Cc1cccc(C(F)(F)F)c1	.	.	.	-24	-1
CCN1CCN(Cc2c(OC)ccc3ccccc23)CC1	-11%	16%	0%	?	-30
O=C(c1ccc2c(c1)N(Cc1ccc(F)cc1)C(=O)c1ccccc1S2(=O)=O)N1CCCCC1	.	.	.	.	-6
Clc1ccc(CN2CCC(c3ccccc3)CC2)cc1	-13%	-6%	-1%	-131*	1
O=C(/C=C/c1ccc([N+](=O)[O-])cc1)c1ccccc(=O)c1O	6%	8%	.	-107*	-22
CCN1CCN(c2cc(-c3ccc(F)cc3)c3c(n2)CCCCCC3)CC1	.	.	.	.	-22
CC(C)C[C@H](NC(=O)[C@H](Cc1ccccc1)NC(=O)c1cnccn1)B(O)O	.	.	.	.	7
CN1CCN(C(=O)c2cc3sccc3n2CC(=O)c2ccccc2)CC1	-49%	4%	-1%	-62*	-38
Clc1ccc(Cl)c(OCCN2CCOCC2)c1	14%	2%	2%	-52*	8
CC(COc1ccccc1)N1CCC(CO)(CCc2ccccc2)CC1 (configuration not stated)	-49%	4%	0%	-62*	2
Nc1[nH]c(C(=O)c2ccccc2)c(-c2cccnc2)c1C(=O)NC1CCCCC1	.	.	.	-10	-15
COc1ccccc1N1CCN(CC(=O)Nc2ccccc2C(=O)NCCc2ccccc2)CC1	-13%	-4%	0%	17	-12
CCOC(=O)c1ccc(NC(=O)c2nc[nH]c2C(=O)NCCNC(=O)c2[nH]cnc2C(=O)Nc2ccc(C(=O)OCC)cc2)cc1	28%	-27%	0%	10	29
O=C(c1ccc(F)cc1)C1CCN(CCn2c(=S)[nH]c3ccccc3c2=O)CC1	.	.	6%	.	-23
SMILES	Integrin act MD	mIDH1 inhibitor	B2AR arrestin	D3 antag	DRD3 agonist
N#C/C(=C\c1ccc([N+](=O)[O-])o1)c1nc2ccccc2[nH]1	-58%	12%	6%	-29	45*
COc1cc2c(cc1OC)CN(Cc1cc(=O)oc3cc(C)c(Cl)cc13)CC2	-14%	7%	0%	-5	11
CCOC(=O)CN(C(=O)CSc1nnc2c(n1)[nH]c1c(C)cc(C)cc12)c1ccccc1	.	.	0%	.	.
CCc1ccc(C(=O)c2cn(CC(=O)Nc3cccc(OC)c3)c3ccc(OC)cc3c2=O)cc1	.	1%	0%	.	-12
COc1ccc2oc(=O)cc(CN3CCN(C(=O)c4ccccc4Br)CC3)c2c1	.	16%	.	.	-28
Cn1c(CN2CCCCC2)nc2cc(NS(=O)(=O)c3ccc(Cl)cc3)ccc21	2%	4%	0%	-65*	-32
Cc1ccc(CNC(=O)Cn2cc(S(=O)(=O)Cc3ccccc3F)c3ccccc32)cc1	.	14%	.	.	4
COc1ccccc1NC(=O)c1cc2c(=O)n(Cc3cccs3)ccc2nc1C	.	-2%	.	.	-6
Cc1ccc2c(c1)NC(=O)C(CC(=O)NCCCN1CCN(c3cc(Cl)ccc3C)CC1)O2 (configuration not stated)	12%	9%	0%	-72*	-9
Brc1ccc(OCCCCN2CCCCC2)cc1	-58%	-4%	0%	-55*	-7
CCC(c1nnnn1C(C)(C)C)N1CCN(c2cc(Cl)ccc2C)CC1 (configuration not stated)	-36%	-1%	0%	-56*	-13
Cn1c(=S)c2[nH]c(SCCN3CCCC3)nc2n(C)c1=O	-10%	-8%	16µM*	-18	-1
CC1CCN(CC(O)COc2cccc(F)c2)CC1 (configuration not stated)	-4%	11%	0%	-57*	-22
CCN(CC)CC#CCC(O)(c1ccccc1)c1ccccc1	-18%	13%	0%	-79*	-19
CCCCc1c(CCC)c(=N)c2ccccc2n1C	-63%	6%	0%	-73*	0
Cc1cccc(C)c1NC(=O)C[N+](C)(C)CC(O)COc1cccc2ccccc12 (configuration not stated)	22%	8%	0%	-52*	-15
CCOc1ccccc1CN1CCCC(C(=O)c2ccc(OC)c(OC)c2)C1 (configuration not stated)	-17%	5%	0%	-51*	-15
CC(C)(C)NS(=O)(=O)c1ccc(N2C(=O)c3ccccc3C2=O)cc1	37%	2%	0%	18	1
CN1CCc2c(sc3c2C(=O)NC(c2ccccc2)N3)C1 (configuration not stated)	-8%	2%	0%	-4	-24
CCCCCSc1nncc(=O)[nH]1	14%	-4%	0%	24	-5
COc1cc(C(C)=O)ccc1OCC(O)CN1CCN(c2ccc(C)c(C)c2)CC1 (configuration not stated)	-11%	4%	0%	-52*	-8
CCN(Cc1ccccc1)C(=O)Cn1cc(S(=O)(=O)NC)c(S(=O)(=O)NC)c1	-7%	0%	0%	-52*	0
COc1ccc(-c2cc(C(=O)NC(Cc3cc4ccccc4[nH]3)C(=O)O)c(C)o2)cc1OC (configuration not stated)	-4%	-2%	0%	4	36*
COC(=O)C1CCN(Cc2nnc(-c3ccccc3)o2)CC1	2%	-4%	-1%	19	81*
